L3MBTL1 block = blocks human L3MBTL1. AlphaScreen L3MBTL1–H3K9me1 peptide binding. Potency, µM (highest dose often 57.1 µM), without a hit: at the highest dose activity, negative = inhibition, most hits filed as inhibitors. 230,000 tested, 0.66% active. AID 485360; further: on the % scale 0 is the no-effect control and ±100 the full control effect; nearly all actives have a fitted effect of over 60% in size
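First, the protein-peptide complex forms for 30 min at room temperature (L3MBTL1 50 nM, biotinylated H3K9me1 peptide 75 nM). Next, compounds are pin-transferred and incubated 30 min. Finally, AlphaScreen beads are added and read after 30 min.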
G9a inh = blocks human histone lysine methyltransferase G9a; G9a H3K9 monomethylation, AlphaScreen, 2 h; Potency, µM (series often up to 102 µM), without a hit: at the highest dose activity, negative = inhibition, actives largely listed as inhibitors; 350,000 tested, 8.8% active; further: on the % scale 0 is the no-effect control and ±100 the full control effect; nearly all actives have a fitted effect of over 75% in size
Target sequence (Q96KQ7 913-1193 limits assumed): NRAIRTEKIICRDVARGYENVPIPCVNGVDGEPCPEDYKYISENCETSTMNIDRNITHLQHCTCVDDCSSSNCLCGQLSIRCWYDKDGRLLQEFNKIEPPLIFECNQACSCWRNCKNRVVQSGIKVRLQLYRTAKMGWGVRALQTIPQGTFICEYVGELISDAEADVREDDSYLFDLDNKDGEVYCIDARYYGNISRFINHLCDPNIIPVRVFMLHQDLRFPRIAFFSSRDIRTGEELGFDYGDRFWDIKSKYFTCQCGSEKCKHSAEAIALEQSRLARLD
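Step 1: enzyme (final 20 nM) with compound, 15 min RT. Step 2: substrate peptide 500 nM and SAM 20 uM, 2 h RT. Step 3: anti-H3K9me1 antibody and AlphaScreen beads, 10 min, then plate read.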
JMJD2A Tudor inh = inhibitors of human JMJD2A Tudor domain. AID 504339. O75164. Potency, µM (series often up to 114 µM), without a hit: at the highest dose activity change, negative = inhibition, most hits filed as inhibitors. 390,000 tested, 4.4% active. AlphaScreen JMJD2A-Tudor / H3K4me3 peptide binding; further: on the % scale 0 is the no-effect control and ±100 the full control effect; nearly all actives have a fitted effect of over 50% in size
HP1b binding inh = HP1-beta chromodomain-methylated histone interaction inhibition; Potency, µM (highest dose often 114 µM), inactives show at the top dose activity change, negative = inhibition, actives largely listed as inhibitors; AlphaScreen HP1-beta / biotin-H3K9me3 peptide binding; 390,000 tested, 0.56% active; AID 540317; further: nearly all actives have a fitted effect of over 70% in size
Target sequence (P83916 whole entry, looked up): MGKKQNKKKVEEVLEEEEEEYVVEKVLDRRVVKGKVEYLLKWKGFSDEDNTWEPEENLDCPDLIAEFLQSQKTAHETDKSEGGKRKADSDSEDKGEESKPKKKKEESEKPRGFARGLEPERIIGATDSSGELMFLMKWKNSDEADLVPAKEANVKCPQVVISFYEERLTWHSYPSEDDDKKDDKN
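HP1-beta protein (50 nM final) preincubated 30 min at room temperature with biotinylated H3(1-18)K9me3 peptide (50 nM) in PBS pH 7.4, 0.01% Tween-20, then compound added for 30 min. AlphaScreen streptavidin donor/nickel chelate acceptor beads (10 ug/mL final), 30 min dark, luminescence read.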
BAZ2B block = inhibitors of human BAZ2B bromodomain. Q9UIF8. AlphaScreen BAZ2B-H3K14Ac peptide displacement. Potency, µM (titrated, usually from 114 µM), without a hit: at the highest dose activity change, negative = inhibition, hits mostly inhibitors. 360,000 tested, 4.4% active. AID 504333; further: on the % scale 0 is the no-effect control and ±100 the full control effect; nearly all actives have a fitted effect of over 60% in size
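Compounds, titrated to a top concentration of 110 uM, were incubated 30 min at room temperature with preformed BAZ2B/acetyl-K14 H3 peptide complex (50 nM each). Proximity signal was measured by AlphaScreen after 20 min with beads.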
The depositor's hits bear a star; ? = inconclusive; · = not tested or not shown; [ ] = remark or other dose. An excerpt weighted towards active compounds, which were near 11% of everything screened. The call rests on the fitted dose curve; in most records, active means well fitted inhibition curve with a large enough effect; inconclusive means small, poorly fitted or top-dose-only effect; inactive means no such curve, though single readings can be large or run the other way. Potency means the concentration at half of the fitted maximal effect.

SMILES | L3MBTL1 block | G9a inh | JMJD2A Tudor inh | HP1b binding inh | BAZ2B block
O=C(O)c1cccc2c1C(=O)c1ccccc1-2 | 5.9% | · | -2.5% | 12.1% | -7.9%
COc1cc(NC(=O)CSc2nc(C)c(C)c(C)n2)c(C)cc1[N+](=O)[O-] | 7.9% | 50.1µM* | -10.7% | 31.5% | 2.9%
COc1ccc(C(=O)N/N=C/c2cccc3cccnc23)cc1 | ? | 47.7%[12.7 µM] | 56.2µM* | 27.1% | 20µM*
Cc1cc(C)cc(NC(=O)c2cc(S(=O)(=O)N3CCCC3)ccc2F)c1 | · | 8.8%[59 µM] | -0.3% | 24.8% | 4.3%
Nc1ccc(NC(=O)c2ccc(C(=O)Nc3ccc(N)cc3)cc2)cc1 | -0.8% | 57.8% | 56.2µM* | 200.1% | 70.8µM*
CCN(CC)S(=O)(=O)c1ccc2c(c1)nc(SC(C)C(=O)NCC1CCCO1)n2CC (centres undefined) | · | 79.4µM* | -14.0% | 6.1% | -17.8%
O=C(Nc1ccc(OC(F)(F)F)cc1)NC1COc2ccccc2C1 (centres undefined) | · | -26.3%[59 µM] | -5.2% | 13.7%[57 µM] | 10.7%
O=C(CN1C(=O)C2(SCC(=O)N2c2cccc(Cl)c2)c2ccccc21)NC1CCCCC1 (centres undefined) | · | -0.1%[59 µM] | -15.5% | 25.3% | 4.5%[57.1 µM]
N#C/C(C(=O)c1ccccc1)=C1/SC=C(N)N1c1ccccc1 | ? | ? | · | · | 44.7µM*
O=C(CCN1Cc2ccccc2C1)c1ccc2c(c1)OCCO2 | 0.8% | 8.91µM* | ? | 13.6% | -11.9%
Brc1ccc(-c2nn3c(-c4ccco4)nnc3s2)o1 | -15.4% | 14.1µM* | ? | 1.8% | 50.1µM*
O=C(CSC1=NNC(c2ccccn2)S1)Nc1ccccc1 (centres undefined) | · | ? | 6.31µM* | 42.2% | 5.62µM*
CCC12CN3CC(C)(CN(C1)C3c1ccc(O)cc1O)C2=O (centres undefined) | · | ? | -12.6% | 12.9% | -15.6%
Cc1onc(-c2c(Cl)cccc2Cl)c1C(=O)NNc1ccccc1 | 5.0% | · | 79.4µM* | -30.2% | ?
Cc1ccc2nc(Cc3ccc(N)cc3)[nH]c2c1 | 3.3% | 1.9%[0.501 µM] | -33.3% | 18.1% | 56.2µM*
NC1CCN(c2c(F)cc3c(=O)c(C(=O)O)cn(C4CC4)c3c2Cl)C1 (centres undefined) | 1.2% | 70.8µM* | -15.1% | 47.6% | ?
O=c1cnc2cncnc2n1Cc1ccccc1 | · | 6.0%[0.501 µM] | · | · | ·
COc1ccc(CN(C(=O)Cc2c[nH]c3ccccc23)C(C(=O)NC2CCCCC2)c2ccc(C)o2)cc1 (centres undefined) | -0.6% | ? | ? | -0.1% | -29.7%
O=C(CN1CCN(CC(=O)c2ccc(F)cc2)CC1)Nc1ccccc1Cl | 0.3% | 7.08µM* | -31.3% | -1.6% | -4.9%
CCc1ccccc1N(C)C(=O)c1nn(C)c2c1CSc1ccccc1-2 | · | -35.8%[59 µM] | 4.0% | 45.7% | 3.5%
CCn1ccnc1CNC(=O)CC1C(=O)NCCN1Cc1ccccc1F (centres undefined) | 7.6% | 20.2%[12.7 µM] | -3.5% | 25.6% | -9.9%
Cc1cc(C)c(NC(=O)CSc2nc(=O)n(Cc3ccncc3)c3c2CCC3)c(C)c1 | · | 17.2%[59 µM] | -0.3% | 26.8% | -1.7%
COc1ccc2c(c1)-c1nc(NC(=O)c3ccc(OC)c(Br)c3)sc1CC2 | · | -35.3%[59 µM] | -28.9% | 23.6% | ?
NNc1nc(Nc2ccccc2)nc(N2CCCCC2)n1 | · | -6.8% | ? | 18.5% | 79.4µM*
CSc1ccccc1NC(=O)Cc1ccccc1[N+](=O)[O-] | -7.3% | -9.3% | -7.2% | 29.0% | 19.1%
SMILES | L3MBTL1 block | G9a inh | JMJD2A Tudor inh | HP1b binding inh | BAZ2B block
COc1ccccc1C(CNc1ncccc1[N+](=O)[O-])N(C)C (centres undefined) | · | ? | -22.3% | -8.1% | -13.0%
CSc1ccc(/C=N/NC(=O)c2cc(O)cc(O)c2)cc1 | -6.6% | 6.3%[59 µM] | -28.1% | 19.3% | -7.0%
CCCCn1nnnc1NCc1ccc(OC)c(OC)c1OC | 12.3% | 25.3% | -9.9% | 10.9% | 6.3%
Cc1ccccc1C(=O)NC(=S)Nc1ccc(N2CCOCC2)cc1 | -22.7% | 44.7µM* | ? | ? | ?
O=C(CN1CCN(c2ccccc2O)CC1)Nc1ccc([N+](=O)[O-])cc1Br | · | ? | -15.8% | 12.6% | ·
Cc1ccccc1Nc1c(-c2ccc(Cl)s2)nc2c(C)cccn12 | · | -56.7%[59 µM] | ? | ? | ?

Screening results: PubChem, National Center for Advancing Translational Sciences (NCATS)
